# Test results taken from PubChem BioAssay (NCATS).
# Values without a mark were called inactive. Results filed as inconclusive are left out. Entries that show only a call come without a potency. Activity calls are given as the source filed them. The call rests on the fitted dose curve; in most records, active means well fitted curve in the direction sought with a large enough effect; inconclusive means small, poorly fitted or top-dose-only effect, or another doubt; inactive means no such curve, though single readings can be large; an effect the other way counts as inactive or inconclusive.
# What was measured:
# [1] = tested on: Zika virus NS2B-NS3 protease (linked construct); assay: Primary screen NINDS Rhodamine qHTS for Zika virus inhibitors (AID 1347160); further: nearly all actives have a fitted effect of over 55% in size
# Summary of the method: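 Percent inhibition, normalized to uninhibited and enzyme-free controls, is fitted to a 4-parameter Hill equation. Fluorescence change comes from a 15-min cleavage of 1.5 microM bis-peptide Rhodamine110 substrate by 25 nM linked NS2B-NS3 at room temperature.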
# [2] = biological target: Calcium and integrin-binding protein 1 (Homo sapiens) (UniProt Q99828); assay: Primary qHTS for Identification of Calcium Integrin Binding Protein 1 (CIB1) Competitor (AID 1508620);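 further: GST tagged CIB1 binding a fluorescein labelled alphaIIb integrin peptide tracer; top concentration of the series differs between compounds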
# Sequence of Calcium and integrin-binding protein 1 (Homo sapiens) (Q99828 whole entry, looked up): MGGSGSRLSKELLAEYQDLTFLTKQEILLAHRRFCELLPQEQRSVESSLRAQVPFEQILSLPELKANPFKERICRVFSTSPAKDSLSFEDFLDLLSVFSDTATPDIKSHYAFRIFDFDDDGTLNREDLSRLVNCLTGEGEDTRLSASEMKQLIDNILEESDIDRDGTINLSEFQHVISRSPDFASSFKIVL
# Summary of the method: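 Fluorescence polarization competition: CIB1-GST (1 uM final) preincubated with compound 15 min at room temperature, then FITC-labeled alphaIIb peptide (100 nM final) added for another 15 min. Polarization read at Ex 480/Em 540.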
# [3] = biological target: Glutathione peroxidase 1 (Homo sapiens) (UniProt P07203); assay: Primary qHTS Assay for Inhibitors of Recombinant Selenoprotein Glutathione Peroxidase 1 (GPX1) (AID 1845191); further: nearly all actives have a fitted effect of over 65% in size
# Sequence of Glutathione peroxidase 1 (Homo sapiens) (P07203 whole entry, looked up): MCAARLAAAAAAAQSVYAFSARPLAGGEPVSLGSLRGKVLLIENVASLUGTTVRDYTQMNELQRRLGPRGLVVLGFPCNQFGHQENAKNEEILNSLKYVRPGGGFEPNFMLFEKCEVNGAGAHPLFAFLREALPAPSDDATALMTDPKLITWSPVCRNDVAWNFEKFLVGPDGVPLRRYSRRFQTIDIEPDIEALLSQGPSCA
# Summary of the method: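 Recombinant GPX1 (10 nM final) was preincubated with compound for 30 min at room temperature, then reacted with 1 mM GSH, 0.5 mM CHP, 0.5 mM NADPH and 100 nM glutathione reductase; NADPH fluorescence (340/450 nm) was read at 0 and 15 min.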
# [4] = biological target: Phospholipid hydroperoxide glutathione peroxidase GPX4 (Homo sapiens) (UniProt P36969); assay: Primary qHTS Assay for Inhibitors of Recombinant Selenoprotein Glutathione Peroxidase 4 (GPX4) (AID 1845192); further: nearly all actives have a fitted effect of over 65% in size
# Sequence of Phospholipid hydroperoxide glutathione peroxidase GPX4 (Homo sapiens) (P36969 whole entry, looked up): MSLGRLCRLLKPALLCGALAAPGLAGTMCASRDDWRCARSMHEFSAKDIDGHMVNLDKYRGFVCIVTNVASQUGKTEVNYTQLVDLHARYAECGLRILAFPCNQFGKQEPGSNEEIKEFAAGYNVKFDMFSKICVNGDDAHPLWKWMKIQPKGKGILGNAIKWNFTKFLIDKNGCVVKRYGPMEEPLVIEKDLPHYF
# Summary of the method: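 GR-coupled readout: 100 nM GR, 1 mM GSH, 0.5 mM NADPH; NADPH fluorescence (ex 340/em 450 nm) read at t=0 and after 15 min RT. GPX4 200 nM, preincubated 30 min with compound; substrate 0.5 mM CHP.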
# [5] = biological target: Luciferin 4-monooxygenase (Photinus pyralis) (UniProt P08659); assay: Primary firefly luciferase (FLuc) qHTS assay for identification of artifact compounds. (AID 1845220); conditions: outcome: dose series up to 54.1 µM unless noted; further: nearly all actives have a fitted effect of over 60% in size
# Summary of the method: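 In this counter-screen for luciferase artifacts, test compounds met substrate (10 uM each luciferin and ATP) before 10 nM enzyme started the reaction. Light output was measured 5 min later.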
# [6] = Primary fluorescence-based thiol-reactive (MSTI) qHTS assay for identification of artifact compounds. (AID 1845221);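 further: thiol-reactive compounds lower the probe fluorescence signal; nearly all actives have a fitted effect of over 65% in size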
# Summary of the method: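 Probe: MSTI 4 uM, PBS pH 7.4, 2% DMSO. Incubation 1 h, RT, light-protected. Readout fluorescence 525/598 nm.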
# [7] = tested on: Nanoluciferase (engineered Oplophorus gracilirostris luciferase); assay: Primary Nanoluciferase (NLuc) qHTS assay for identification of artifact compounds. (AID 1845222);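 further: NLuc secreted into diluted conditioned medium of S16 cells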
# Summary of the method: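 Using secreted nanoluciferase in S16 culture medium (0.22 um filtered, 1:55 dilution), compounds were preincubated 15 min at RT. Signal was generated with Nano-Glo reagent (1:100) over 5 min.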
# [8] = Primary redox qHTS assay for identification of artifact compounds. (AID 1845223)
# Summary of the method: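 Amplex Red (25 uM) and HRP (250 mU/mL) in HBSS, with compounds for 15 min, then 250 uM DTT for 30 min, room temperature, dark. Fluorescence 525/598 nm read; normalized to DMSO and 10 uM DA3003; Hill fit.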
# CRL-7250 = normal cell line; assay: Cytotoxic Profiling of Annotated Libraries Using Quantitative High-Throughput Screening (AID 1296008); conditions: Five cell lines viability, CellTiter-Glo ATP luminescence, 48-72 h; max response: stronger effect = lower value; further: nearly all actives have a fitted effect of over 60% in size; further: potency means the concentration at half of the fitted maximal effect
# Summary of the method: (§1)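 Compounds were pin-transferred onto cells and incubated 48 or 72 hr at 37 degree Celsius, 95% humidity. CellTiter-Glo was added, plates sat 10 min at room temperature, then ATP-coupled luminescence was imaged as the viability read-out.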
# KB-3-1 = assay: as above; conditions: Five cell lines viability, CellTiter-Glo ATP luminescence, 48-72 h; max response: stronger effect = lower value
# Summary of the method: as §1
# C33A = assay: Primary qHTS to identify gynecologic anti-cancer compounds using libraries of approved drugs and bioactive compounds (AID 1345084); conditions: Gynecologic cancer cell panel viability, ATPlite luminescence, 48 h; series mostly up to 57.5 µM; further: nearly all actives have a fitted effect of over 55% in size; further: potency means the concentration at half of the fitted maximal effect
# Summary of the method: (§2)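 Cell viability after 48 h drug treatment, ATPlite luminescence readout; five doses.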
# Es-2 = assay: as above; conditions: Gynecologic cancer cell panel viability, ATPlite luminescence, 48 h; series mostly up to 57.5 µM
# Summary of the method: as §2
# PA-1 = assay: as above; conditions: Gynecologic cancer cell panel viability, ATPlite luminescence, 48 h; series mostly up to 57.5 µM
# Summary of the method: as §2
# Tov112D = assay: as above; conditions: Gynecologic cancer cell panel viability, ATPlite luminescence, 48 h; series mostly up to 57.5 µM
# Summary of the method: as §2
# CAOV3 = assay: as above; conditions: Gynecologic cancer cell panel viability, ATPlite luminescence, 48 h; series mostly up to 57.5 µM
# Summary of the method: as §2
# CASKI = assay: as above; conditions: Gynecologic cancer cell panel viability, ATPlite luminescence, 48 h; series mostly up to 57.5 µM
# Summary of the method: as §2
# Hek293T = assay: as above; conditions: Gynecologic cancer cell panel viability, ATPlite luminescence, 48 h, control line for the selectivity index; series mostly up to 57.5 µM
# Summary of the method: as §2
# JEG-3 = assay: as above; conditions: Gynecologic cancer cell panel viability, ATPlite luminescence, 48 h; series mostly up to 57.5 µM
# Summary of the method: as §2
# OV90 = assay: as above; conditions: Gynecologic cancer cell panel viability, ATPlite luminescence, 48 h; series mostly up to 57.5 µM
# Summary of the method: as §2
# Tov-21-G = assay: as above; conditions: Gynecologic cancer cell panel viability, ATPlite luminescence, 48 h; series mostly up to 57.5 µM
# Summary of the method: as §2
structure (smiles),measurement,setting,value
CN1Cc2c(ccc3c2OCO3)[C@@H]2[C@H]1c1cc3c(cc1C[C@@H]2O)OCO3,Potency,[1],inactive
same,Potency,[2],inactive
same,Potency,[3],inactive
same,Potency,[4],inactive
same,outcome,[5],inactive
same,Potency,[6],inactive
same,Potency,[7],inactive
same,Potency,[8],inactive
same,Potency,CRL-7250,4040 nM (active)
same,Potency,KB-3-1,2860 nM (active)
same,Potency,C33A,7080 nM (active)
same,Potency,Es-2,4470 nM (active)
same,Potency,PA-1,4470 nM (active)
same,Potency,Tov112D,3550 nM (active)
CN1CCCCC1Cn1cc(C(=O)c2cc([N+](=O)[O-])ccc2I)c2ccccc21 (stereo not drawn),Potency,[1],inactive
same,Potency,[3],inactive
same,Potency,[4],inactive
same,outcome,[5],inactive
same,Potency,[7],inactive
same,Potency,[8],inactive
same,max response,CRL-7250,2.06%
same,max response,KB-3-1,6.42%
same,Potency,C33A,inactive
same,Potency,CAOV3,inactive
same,Potency,CASKI,inactive
same,Potency,Es-2,inactive
same,Potency,Hek293T,inactive
same,Potency,JEG-3,inactive
same,Potency,OV90,inactive
same,Potency,PA-1,inactive
same,Potency,Tov-21-G,inactive
same,Potency,Tov112D,inactive
CC(=O)C1CCC2C3CCC4C[C@@H](O)CCC4(C)C3CCC12C (stereo partly drawn),Potency,[2],inactive
same,Potency,[3],inactive
same,Potency,[4],inactive
same,Potency,[6],inactive
same,Potency,[7],inactive
same,Potency,[8],inactive
same,max response,CRL-7250,3.25%
same,max response,KB-3-1,0.129%
same,Potency,C33A,inactive
same,Potency,CAOV3,inactive
same,Potency,CASKI,inactive
same,Potency,Es-2,inactive
same,Potency,Hek293T,inactive
same,Potency,JEG-3,inactive
same,Potency,OV90,inactive
same,Potency,PA-1,inactive
same,Potency,Tov-21-G,inactive
same,Potency,Tov112D,inactive
CO[C@H]1C[C@H](O[C@H]2CC[C@]3(C=O)[C@H]4CC[C@]5(C)[C@@H](C6=CC(=O)OC6)CC[C@]5(O)[C@@H]4CC[C@]3(O)C2)O[C@H](C)[C@H]1O,Potency,[1],inactive
same,Potency,[2],inactive
same,Potency,[3],inactive
same,Potency,[4],inactive
same,outcome,[5],inactive [at 25.7 µM]
same,Potency,[6],inactive
same,Potency,[7],inactive
same,Potency,[8],inactive
same,Potency,CRL-7250,112 nM (active)
same,Potency,KB-3-1,126 nM (active)
same,Potency,C33A,100 nM (active)
same,Potency,CAOV3,199 nM (active)
same,Potency,Es-2,141 nM (active)
same,Potency,Hek293T,224 nM (active)
same,Potency,OV90,891 nM (active)
same,Potency,PA-1,141 nM (active)
same,Potency,Tov-21-G,141 nM (active)
same,Potency,Tov112D,89.1 nM (active)
CC1(C)C(=O)N(c2ccc(C#N)c(C(F)(F)F)c2)C(=S)N1c1ccc(C(N)=O)c(F)c1,Potency,[1],inactive
same,Potency,[3],inactive
same,Potency,[4],inactive
same,outcome,[5],inactive
same,Potency,[6],inactive
same,Potency,[7],inactive
same,Potency,[8],inactive
same,max response,CRL-7250,4.24%
same,max response,KB-3-1,-16.1%
same,Potency,C33A,inactive
same,Potency,CASKI,inactive
same,Potency,Es-2,inactive
same,Potency,Hek293T,inactive
same,Potency,JEG-3,inactive
same,Potency,OV90,inactive
same,Potency,PA-1,inactive
same,Potency,Tov-21-G,inactive
same,Potency,Tov112D,inactive
Oc1ccc2c(c1)C13CCCC[C@H]1[C@@H](C2)N(CC1CCC1)CC3,Potency,[1],inactive
same,Potency,[2],inactive
same,Potency,[3],inactive
same,Potency,[4],inactive
same,outcome,[5],inactive
same,Potency,[6],inactive
same,Potency,[7],inactive
same,Potency,[8],inactive
same,max response,CRL-7250,-16.2%
same,max response,KB-3-1,-12.4%
same,Potency,C33A,inactive
same,Potency,CAOV3,inactive
same,Potency,CASKI,inactive
same,Potency,Hek293T,inactive
same,Potency,JEG-3,inactive
same,Potency,Tov-21-G,inactive
same,Potency,Tov112D,inactive
